# Results filed as inconclusive are left out. Where a call stands in place of a potency, no number is given. Calls of active or inactive are those of the source. Unless noted, calls follow the shape of the dose curve; as a rule, active = well fitted curve in the direction sought with a large enough effect in the repeat runs; inconclusive = weak or mixed curves; inactive = no such curve, though single readings can be large; an effect the other way counts as inactive or inconclusive.
# Experiments:
# [1] = target: Calcium and integrin-binding protein 1 (Homo sapiens) (UniProt Q99828); assay: Primary qHTS for Identification of Calcium Integrin Binding Protein 1 (CIB1) Competitor (AID 1508620; active = well fitted curve in the direction sought with a large enough effect; an effect the other way counts as inactive or inconclusive;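 also: GST tagged CIB1 binding a fluorescein labelled alphaIIb integrin peptide tracer; top concentration of the series differs between compounds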)
# Calcium and integrin-binding protein 1 (Homo sapiens), sequence (Q99828 whole entry, looked up): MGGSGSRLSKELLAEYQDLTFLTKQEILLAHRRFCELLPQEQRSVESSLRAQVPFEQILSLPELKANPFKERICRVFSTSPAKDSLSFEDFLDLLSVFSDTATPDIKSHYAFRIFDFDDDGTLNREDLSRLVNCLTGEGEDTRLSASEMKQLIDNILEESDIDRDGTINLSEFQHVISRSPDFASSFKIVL
# Method in brief: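 CIB1-GST (1 uM final) and compound incubated 15 min at room temperature before adding FITC-alphaIIb peptide tracer (100 nM final). Competition for binding read by fluorescence polarization (ex 480, em 540) after another 15 min at room temperature.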
# [2] = target: Cytochrome P450 2D6 (Homo sapiens) (UniProt P10635); assay: Cytochrome P450 family 2 subfamily D member 6 (CYP2D6) small molecule antagonists: luciferase biochemical (cell-free) qHTS assay (AID 1645840); also: nearly all actives have a fitted effect of over 55% in size; also: potency is read from the fitted curve at half-maximal effect
# Cytochrome P450 2D6 (Homo sapiens), sequence (P10635 whole entry, looked up): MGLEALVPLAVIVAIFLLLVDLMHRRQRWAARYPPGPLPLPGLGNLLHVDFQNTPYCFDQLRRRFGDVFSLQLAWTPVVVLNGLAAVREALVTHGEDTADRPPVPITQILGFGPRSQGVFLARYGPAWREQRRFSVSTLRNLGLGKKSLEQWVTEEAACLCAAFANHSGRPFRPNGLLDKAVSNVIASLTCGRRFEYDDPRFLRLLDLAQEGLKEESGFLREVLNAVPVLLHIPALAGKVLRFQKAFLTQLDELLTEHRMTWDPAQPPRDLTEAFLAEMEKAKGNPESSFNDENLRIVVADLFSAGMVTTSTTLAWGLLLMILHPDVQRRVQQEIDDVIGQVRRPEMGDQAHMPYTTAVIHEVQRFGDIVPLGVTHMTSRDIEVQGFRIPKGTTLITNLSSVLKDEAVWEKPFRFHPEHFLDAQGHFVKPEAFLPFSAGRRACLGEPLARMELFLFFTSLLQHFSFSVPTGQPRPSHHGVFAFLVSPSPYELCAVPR
# Method in brief: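 P450-Glo CYP2D6 system: proluciferin substrate converted by enzyme to luciferin, read by luminescence proportional to activity. Enzyme-substrate mix with compound 10 min at room temperature, then NADPH regeneration 1 h before detection reagent.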
SMILES,Potency [1],Potency [2]
CN(C)S(=O)(=O)c1ccc(NC(=S)N2CCC(C(O)(c3ccccc3)c3ccccc3)CC2)cc1,inactive,inactive
CC(C)CCNc1ncccc1C(=O)N1CCN(Cc2ccccc2)CC1,inactive,5.35 µM (active)
COc1cc2c(Nc3cc(F)c(Cl)c(Cl)c3)ncnc2cc1OCC1CCCN(C)CCC1,inactive,16.9 µM (active)
CN(C)[C@@H]1CCc2[nH]c3ccc(NC(=O)c4ccc(F)cc4)cc3c2C1,inactive,inactive
COc1cc(-c2cn(C3CCc4c(F)cccc4N(CC(F)(F)F)C3=O)nn2)ccc1-n1cnc(C)c1 (stereo not given),inactive,26.8 µM (active)
C[C@H](Oc1cc(-n2cnc3ccc(CN4CCN(C)CC4)cc32)sc1C(N)=O)c1ccccc1C(F)(F)F,inactive,21.3 µM (active)
O=c1[nH]c2cccc(N3CCN(Cc4ccc(-c5ccccc5)cc4)CC3)c2o1,inactive,8.49 µM (active)
COc1cc(N(C)CCN(C)C)c(N)cc1Nc1nccc(-c2cn(C)c3ccccc23)n1,inactive,19 µM (active)
CN(C)c1cccc(Oc2cnc(Nc3cccc(O)c3)nc2)c1,inactive,21.3 µM (active)
Cc1ccc(NC(=O)N2CCN(c3nc(N)nc4sc(-c5cccnc5)nc34)CC2)cc1,inactive,13.5 µM (active)
